Screening data as filed in PubChem.
This excerpt belongs to a sample that is enriched for hits.
Dicer inh = blocks human Dicer maturation of pre-miR-21. Q9UPY3. cat-ELCCA pre-miR-21 Dicer processing, chemiluminescence; hits give high values. z-score at 25 µM. 47,000 tested, 6% active. AID 1347074; in the data active = z-score above about 3, passing the limit was not always enough;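 also: plate controls were vehicle for no effect and no enzyme for full effect; higher signal means more uncleaved substrate so more Dicer inhibition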
An asterisk follows results filed as active.

SMILES	Dicer inh
NN/C(N)=N/C(N)=Nc1ccc(F)cc1	3*
Oc1ccccc1/C=N/NC(=S)Nc1cccc(Cl)c1	13*
Cc1oc(C(C)(C)C)cc1C(=O)Nc1ccc(C(C)C)cc1	-1.5
CCOC(=O)c1c(C)n(CCO)c2ccc(O)cc12	1.9
Cc1ccc(N2CCn3c2nc2c3c(=O)n(CC(=O)O)c(=O)n2C)cc1	0.75
Oc1cccnc1NC(c1ccc(Cl)cc1)c1ccc2cccnc2c1O (centres undefined)	3.6*
COc1ccc(-c2cn3ccccc3n2)cc1Br	1.1
Cn1c2c(c(=O)n(C)c1=O)CN(Cc1ccc(F)cc1)CN2	4.3*
CN(Cc1ccccc1)C(=O)C(C(=O)c1ccc(F)cc1)n1cc(Cl)ccc1=O (centres undefined)	9.5
O=S(=O)(c1ccc(NC(=S)NC2CCCC2)cc1)N1CCCCC1	1.8
O=C(c1ccccc1)c1cnc2ccccn2c1=O	1.7
COc1cc(/C=N/c2nccs2)ccc1O	3.1*
O=C(O)CN1C(=O)c2cccc3cc([N+](=O)[O-])cc(c23)C1=O	2.9
Cc1c(CC(=S)N2CCOCC2)sc2ccccc12	-0.68
Cc1[nH]nc(-c2cccs2)c1C(=O)N/N=C/c1ccc([N+](=O)[O-])s1	0.01
C/C(Nc1ccccc1C)=C1/CCOC1=O	4*
O=c1cc[nH]c2ccc(OC(F)(F)F)cc12	0.39
O=C1CSC2(C(=O)Nc3ccccc32)N1c1ccccc1 (centres undefined)	-0.52
COC(=O)c1cnc(N2CCCN(C(=O)NC3CCCCC3)CC2)nc1C(F)(F)F	-0.81
CCOC(=O)c1cnc2cc(-c3ccccc3)[nH]n2c1=O	-2.6
CCCc1cc(-c2n[nH]c(C)c2-c2ccc(C(=O)OCC)o2)c(O)cc1O	3.9*
CC(C)Cc1ccc(C(=O)/C=C/N(C)C)cc1	0.54
N/C(Cn1ccc(C(F)(F)F)n1)=N\OC(=O)Nc1ccc(OC(F)(F)F)cc1	0.48
O=C(Cn1nnc2sc3c(c2c1=O)CCCC3)Nc1ccc(Cl)cc1	-0.06
COc1ccc(OC)c(C2SCCN2S(=O)(=O)c2ccc(C)cc2)c1 (centres undefined)	-0.82
SMILES	Dicer inh
CCOC(=O)c1ccc(N=C(N)SCc2ccccc2)cc1	2.2
CCCC12CN3CC(CCC)(CN(C1)C3c1ccc(O)cc1)C2=O (centres undefined)	2.9
Cc1ccc2c(c1)c1c(n2CC(O)Cn2c(C)nc3ccccc32)C(=O)CCC1 (centres undefined)	-1.7
N#C/C(=C\c1ccc(Cl)cc1Cl)C(N)=S	-0.55
O=C(NCc1ccccn1)c1cc2n(n1)C(C(F)(F)F)CC(c1ccco1)N2 (centres undefined)	0.16
CC(C)(C)c1ccc2c(c1)CN(c1ccc(F)cc1)CO2	6.3*
CCOC(=O)c1cc(/C(C)=N/NS(=O)(=O)c2ccc(F)c(Cl)c2)on1	-3.1
O=C(NNS(=O)(=O)c1ccc(-c2ccccn2)s1)Nc1cccc(Cl)c1	4*
CCOC(=O)C(C)c1nc2ccccc2[nH]c1=O (centres undefined)	3
Cc1ccc(N2C(=O)C(c3ccccc3)C(N3CCOCC3)C2=O)cc1 (centres undefined)	3.1*
O=C(Nc1ccc2ccccc2n1)Nc1ccccc1F	-2.5
C=CCOc1ccc(/C(O)=C2/C(=O)C(=O)N(CCOC)C23C(=O)N(CC)c2ccccc23)cc1C (centres undefined)	6*
COC(=O)C1=C(C)NC(C)=C(C(=O)O[C@@H]2CCCN(Cc3ccccc3)C2)[C@@H]1c1cccc([N+](=O)[O-])c1	-0.36
O=C(O)/C=C/C(=O)NCc1ccc(F)cc1	-0.86
CCNC(=O)N1c2ccc(C)cc2C(C)=CC1(C)C	0.56
CCOc1ccc(C2N=C(N)Nc3nc4ccccc4n32)cc1 (centres undefined)	2.4
Cc1c(NC(=O)Nc2ccccc2)sc2nc(-c3ccc(Cl)cc3)nn12	-2.3
CCOC(=O)NC(Nc1ccccc1)(C(=O)OCC)C(F)(F)F (centres undefined)	1.1
CC1=NN(c2ccccc2)C(=O)/C1=C1/SC(C(=O)c2ccccc2)=NN1c1ccccc1	159
COc1ccc(C2Nc3c(C)cccc3-c3cc(C)nn32)cc1OC (centres undefined)	-0.04
C=CCN1C(=O)C2(/C(=C(/O)c3ccc(F)cc3)C(=O)C(=O)N2CCN2CCOCC2)c2ccccc21 (centres undefined)	4.5*
Cc1cc([N+](=O)[O-])nn1CC(=O)Nc1ccccn1	-0.84
Cc1ccc(C2CC(C(F)(F)F)n3ncc(C(=O)O)c3N2)cc1 (centres undefined)	0.54
CN(C)/C=N/NS(=O)(=O)c1ccccc1	-0.67
CCOC(=O)c1c(C)oc2ccc(OCc3ccc(F)cc3)cc12	0.96
CCC(=O)Oc1cc2c(C(=O)OC)c(C)oc2cc1Br	-0.34
CCCCOC(=O)C(C)Oc1ccc2c(=O)c(-c3ccccc3)coc2c1 (centres undefined)	1.2
COc1ccc(C2C3C(=O)N(c4ccc(F)cc4)C(=O)C3ON2c2ccccc2)cc1 (centres undefined)	0.49
O=C1C(=O)N(c2ccccn2)C(c2cccc(Br)c2)/C1=C(\O)c1ccc(Cl)cc1 (centres undefined)	1.6
CCc1ccc(C(=O)N(Cc2ccccc2)C(C)C)cc1	1.6
